SW480 rereplic – A quantitative high throughput screen for small molecules that induce DNA re-replication in SW480 colon adenocarcinoma cells | SW480 DNA re-replication, Hoechst DNA content imaging, 48 h | 1.8% of 340,000 active | Potency, µM (series often up to 46.1 µM), for inactives: at the highest dose re-replication activation, hits mostly activators; further: % of control where 0% means no effect; nearly all actives have a fitted effect of over 55% in size
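Per well, 250 cells were exposed to pinned compound for 48 hr. Nuclear DNA was visualised with Hoechst (40 min, 37 C) and total object intensity recorded by fluorescence scanning.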
HT1080 IDH1KD tx – qHTS for induction of synthetic lethality in tumor cells producing 2HG: qHTS for the HT-1080-IDH1KD cell line; Potency, µM (highest dose often 46.1 µM), for the others: at the top dose activity, negative = toxicity, usual class: cytotoxic; HT-1080 IDH1 knockdown viability, ATP luminescence, 48 h; 2% of 360,000 active; AID 686971, 2013;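 further: 0% = DMSO wells and -100% = cell-free medium wells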
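Assay cells: HT-1080 with IDH1 knockdown, 750 per well, RPMI/5% FBS. Exposure: 48 h at 37 °C following 2 h pre-incubation. Read: CellTiter-Glo luminescence; fitted concentration-response, curve class assigned.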
MCF10A rereplic – A quantitative high throughput screen for small molecules that induce DNA re-replication in MCF 10a normal breast cells. AID 624296, 2012. 2.9% of 350,000 active. MCF 10A DNA re-replication, Hoechst nuclear intensity, 48 h. Potency, µM (titrated, usually from 46.1 µM), for inactives: top-dose activity, positive = re-replication, usual class: activators; further: % of control where 0% means no effect; nearly all actives have a fitted effect of over 50% in size
KB-V1 MDR tox – qHTS assay for MDR1-selective chemotherapeutics: Primary screen using the drug-selected MDR subline cells KB-V1. Potency, µM (highest dose often 46.1 µM), hits mostly cytotoxic. 3.4% of 400,000 active. AID 1347076, 2019. KB-V1 MDR cells viability, CellTiter-Glo, 72 h; further: on the % scale 0 is the no-effect control and ±100 the full control effect; nearly all actives have a fitted effect of over 60% in size
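Cytotoxicity via CellTiter-Glo luminescence after 72 h compound exposure at 37 degrees C. Cells: drug-selected KB-V1 line, DMEM phenol-red free plus 10% FBS. Compounds tested at multiple concentrations; normalized data fitted to concentration-effect curves.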
KB-3-1 cytotox – qHTS assay for MDR1-selective chemotherapeutics: Primary screen using the parental adenocarcinoma cell KB-3-1. AID 1347075, 2019. 1.4% of 400,000 active. Potency, µM (titrated, usually from 46.1 µM), usual class: cytotoxic. KB-3-1 viability, CellTiter-Glo ATP luminescence, 72 h; further: on the % scale 0 is the no-effect control and ±100 the full control effect; nearly all actives have a fitted effect of over 60% in size
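Screening of KB-3-1 cells (DMEM, 10% FBS, phenol-red free) ran from lowest to highest compound concentration; after 72 h at 37 °C viability was read luminescently and curves fitted.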
HT1080-NT tox – qHTS for induction of synthetic lethality in tumor cells producing 2HG: qHTS for the HT-1080-NT fibrosarcoma cell line | HT-1080-NT fibrosarcoma viability, CellTiter-Glo ATP luminescence, 48 h | Potency, µM (highest dose often 46.1 µM), for inactives: top-dose activity, negative = less viability, usual class: cytotoxic | 1.6% of 360,000 active;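 further: NT is the 2HG producing partner of a matched IDH1 knockdown line; 0% = DMSO-treated cells and -100% = media-only wells without cells; nearly all actives have a fitted effect of over 55% in size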
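Toxicity toward the 2HG-producing NT line was scored as %Activity, normalised to DMSO and no-cell wells, from CellTiter-Glo luminescence after 48 hours' treatment.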
The depositor's hits bear a star; [ ] = remark or other dose. Most compounds without a hit are left out; they make up all but 8% or so of the library. The call rests on the fitted dose curve; in most records, active means well fitted curve in the direction sought with a large enough effect; inconclusive means small, poorly fitted or top-dose-only effect, or another doubt; inactive means no such curve, though single readings can be large; an effect the other way counts as inactive or inconclusive. Potency means the concentration at half of the fitted maximal effect.

Screening CC/C(=C\c1ccc(N(C)C)cc1)c1ccncc1 returned SW480 rereplic inconclusive, HT1080 IDH1KD tx inconclusive, MCF10A rereplic inconclusive, KB-V1 MDR tox 10µM*, KB-3-1 cytotox 21µM* and HT1080-NT tox inconclusive.
`COc1cc(CN(C(=O)c2ccc(Cl)cc2)C2CCS(=O)(=O)C2)cc(OC)c1OC` (centres undefined) gave KB-V1 MDR tox inactive and KB-3-1 cytotox inactive.
COc1ccc(CNC(=O)CNC(C)c2ccc(F)cc2)cc1 (centres undefined) was read as SW480 rereplic 0%, HT1080 IDH1KD tx 5%, MCF10A rereplic -16%, KB-V1 MDR tox inactive, KB-3-1 cytotox inactive and HT1080-NT tox -2%.
Screening O=C(NC(C(=O)N/N=C/c1ccccc1)c1n[nH]c(=O)c2ccccc12)c1ccccc1 (centres undefined) returned SW480 rereplic 2%, HT1080 IDH1KD tx -13%, MCF10A rereplic -33%, KB-V1 MDR tox inactive, KB-3-1 cytotox inactive and HT1080-NT tox -20%.
Screening COc1ccccc1CNc1nc(NCCOc2ccccc2)c2sccc2n1 returned HT1080 IDH1KD tx inconclusive, KB-V1 MDR tox 21µM*, KB-3-1 cytotox inconclusive and HT1080-NT tox inconclusive.
Screening Cc1ccccc1NC(=O)CSc1nc2c(oc3ccccc32)c(=O)n1-c1ccccc1F returned KB-V1 MDR tox inactive and KB-3-1 cytotox inactive.
Screening N#CC1=C(N)NC(=S)C(C(N)=O)C1c1ccccc1F (centres undefined) returned SW480 rereplic 21µM*, HT1080 IDH1KD tx inconclusive, MCF10A rereplic inconclusive, KB-V1 MDR tox inactive, KB-3-1 cytotox inactive and HT1080-NT tox -27%.
For CCN(CC)S(=O)(=O)c1ccc2c(c1)c(=O)c(C(=O)N(C)Cc1ccccc1)cn2C the results were KB-V1 MDR tox inactive and KB-3-1 cytotox inactive.
Screening CCNC(=O)c1ccccc1NC(=O)c1cccc(S(=O)(=O)N2CCC(C)CC2)c1 returned SW480 rereplic 2%, HT1080 IDH1KD tx -17%, MCF10A rereplic 9%, KB-V1 MDR tox 16µM*, KB-3-1 cytotox inactive and HT1080-NT tox -1%.
`Cc1ccc(-n2c3nc(=O)n(C)c(=O)c-3cc3c(Cl)cccc32)c(C)c1` gave KB-V1 MDR tox inactive and KB-3-1 cytotox inactive.
CC(=O)c1c(C)nn(CC(O)COc2ccc3ccccc3c2)c1C (centres undefined) was read as SW480 rereplic -3%, HT1080 IDH1KD tx -11%, MCF10A rereplic 3%, KB-V1 MDR tox 7.3µM*, KB-3-1 cytotox inactive and HT1080-NT tox 0%.
For CCN(C(=O)Cn1cc(S(=O)(=O)Cc2ccccc2Cl)c2ccccc21)c1ccccc1 the results were KB-V1 MDR tox inconclusive and KB-3-1 cytotox inactive.
For Cc1cc(C)c(C(N)=O)c(SCC(=O)c2cc(C)n(-c3cc(C)on3)c2C)n1 the results were SW480 rereplic inconclusive, HT1080 IDH1KD tx -5%, MCF10A rereplic 21µM*, KB-V1 MDR tox inconclusive, KB-3-1 cytotox inactive and HT1080-NT tox -2%.
Screening Cc1cc(C(=O)COC(=O)c2ccc[nH]c2=O)c(C)n1-c1ccccc1 returned SW480 rereplic -38%, HT1080 IDH1KD tx -1%, MCF10A rereplic -2%, KB-V1 MDR tox 18µM*, KB-3-1 cytotox inactive and HT1080-NT tox 0%.
Screening Cc1ccc(C(=O)NCC(c2cccs2)S(=O)(=O)c2cccs2)cc1 (centres undefined) returned KB-V1 MDR tox inconclusive and KB-3-1 cytotox 21µM*.
For O=C(CSc1ccc(-c2cccnc2)nn1)Nc1ccc(F)c(F)c1 the results were SW480 rereplic 0%, HT1080 IDH1KD tx -2%, MCF10A rereplic 16%, KB-V1 MDR tox 9.2µM*, KB-3-1 cytotox inactive and HT1080-NT tox inconclusive.
For CC(C)(C)NC(=O)C(c1ccco1)N(C(=O)c1csnn1)c1ccccc1 (centres undefined) the results were SW480 rereplic 2%, HT1080 IDH1KD tx 9%, MCF10A rereplic 5%, KB-V1 MDR tox 15µM*, KB-3-1 cytotox inactive and HT1080-NT tox -3%.
O=S(=O)(c1ccc2c(c1)OCCO2)N1CCC(c2nc3ccccc3[nH]2)CC1 was read as SW480 rereplic -2%, HT1080 IDH1KD tx inconclusive, MCF10A rereplic 3%, KB-V1 MDR tox 15µM*, KB-3-1 cytotox inconclusive and HT1080-NT tox -5%.
For O=C(NCC1CCCO1)c1ccc(CS(=O)(=O)c2ccc(Br)cc2)o1 (centres undefined) the results were SW480 rereplic -2%, HT1080 IDH1KD tx -1%, MCF10A rereplic 0%, KB-V1 MDR tox inactive, KB-3-1 cytotox inactive and HT1080-NT tox 0%.
`Cc1cccc(-n2cc(CN(C)Cc3nccn3C)c(-c3cccc(F)c3)n2)c1` gave SW480 rereplic 18µM*, HT1080 IDH1KD tx inconclusive, MCF10A rereplic inconclusive, KB-V1 MDR tox inactive, KB-3-1 cytotox inactive and HT1080-NT tox inconclusive.
For COc1ccc(C(OCC(O)CNCCc2ccccc2)c2ccc(OC)cc2)cc1 (centres undefined) the results were SW480 rereplic inconclusive, HT1080 IDH1KD tx 23µM*, MCF10A rereplic 23%, KB-V1 MDR tox 16µM*, KB-3-1 cytotox inconclusive and HT1080-NT tox 23µM*.
`CCc1nc(Sc2nnnn2-c2ccccc2)c2c3c(sc2n1)CCCC3` gave SW480 rereplic inconclusive, HT1080 IDH1KD tx 3%, MCF10A rereplic 18µM*, KB-V1 MDR tox inconclusive, KB-3-1 cytotox inactive and HT1080-NT tox 10%.
`COc1cc2c(cc1OC)n(CC(=O)Nc1ccc(C)cc1C)c(=O)n1nc(-c3ccccc3)nc21` gave KB-V1 MDR tox inactive and KB-3-1 cytotox inactive.
Cc1ccccc1CS(=O)(=O)c1cnc2ccccc2n1 was read as SW480 rereplic inconclusive, HT1080 IDH1KD tx inconclusive, MCF10A rereplic 18µM*, KB-V1 MDR tox inconclusive, KB-3-1 cytotox inactive and HT1080-NT tox 23µM*.
CCC(Sc1nc2ccccc2c2nc(-c3ccccc3)nn12)C(=O)Nc1cccc(OC)c1 (centres undefined) was read as KB-V1 MDR tox inconclusive and KB-3-1 cytotox inactive.
`CCCCN(CCCC)CCNC(=O)c1cn(C)c2ccc(S(=O)(=O)N3CCOCC3)cc2c1=O` gave KB-V1 MDR tox inactive and KB-3-1 cytotox inactive.
O=C(N/N=C/c1c(O)ccc2ccccc12)Nc1ccccc1 was read as SW480 rereplic 134%, HT1080 IDH1KD tx -10%, MCF10A rereplic 12%, KB-V1 MDR tox inconclusive, KB-3-1 cytotox inconclusive and HT1080-NT tox -8%.

Screening data deposited in PubChem BioAssay by National Center for Advancing Translational Sciences (NCATS).
